Nrf2 block: blocks Nrf2 signaling; A549 ARE-Fluc reporter, luciferase luminescence, 18-24 h; Potency, µM (highest dose often 46 µM), inactives show at the top dose activity change, negative = inhibition, most hits filed as inhibitors; 360,000 tested, 2.1% active; note: % is set by controls: 0 for no effect and ±100 for the full control effect; nearly all actives have a fitted effect of over 60% in size
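Nrf2 activity is the BugLite luminescence, read 15 min after reagent at room temperature, following CellTiter-Fluor cytotoxicity readout (30 min, 37C). Compound titrations were applied for 18-24 h to 5000 A549 ARE_Fluc cells/well in 5% FBS OPTI-MEM.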
Nrf2 ARE act: activators of Nrf2 (ARE) signaling; AREc32 ARE-luciferase reporter (MCF7-derived line), luminescence, 24 h; Potency, µM (top dose mostly 46.1 µM), inactives show top-dose activation, usual class: activators; 410,000 tested, 0.31% active; note: % of control where 0% means no effect; nearly all actives have a fitted effect of over 65% in size
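Each well held 1000 AREc32 cells, which were incubated with compound for 24 hr at 37 deg C after overnight attachment, and ARE reporter activity was quantified by firefly luciferase luminescence.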
A549 tox: A549 cytotoxicity, counter-screen for Nrf2 inhibitors; A549 ARE-Fluc cells, CellTiter-Fluor viability, 18-24 h; Potency, µM (series often up to 46 µM), without a hit: at the top dose activity change, negative = cytotoxicity, usual class: inhibitors; 390,000 tested, 0.16% active; AID 504648; note: % is set by controls: 0 for no effect and ±100 for the full control effect
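Cytotoxicity counterscreen: CellTiter-Fluor fluorescence was measured in A549 ARE_Fluc cells after 18-24 h of compound exposure in a concentration series. The subsequent BugLite luminescent read reports ARE-luciferase activity.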
ELG1 DNA repair: blocks ELG1-dependent DNA repair in HEK293T cells; AID 504467; Potency, µM (series often up to 46.1 µM), for inactives: at the top dose activity change, negative = inhibition, most hits filed as inhibitors; HEK293T ELG1-luciferase reporter, luminescence, 16 h; DNA damage induced by 5-fluorouridine; 330,000 tested, 2.3% active; note: % is set by controls: 0 for no effect and ±100 for the full control effect; nearly all actives have a fitted effect of over 55% in size
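Cells (2,000 per well) received 5-fluorouridine plus test compound or DMSO and were incubated 16 hr at 37 °C, 5% CO2. Luciferase activity was read by luminescence 30 min after ONE-Glo addition; signal suppression marked inhibition of damage-induced ELG1 function.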
* = called active by the depositor; ? = inconclusive; / = not tested or not shown; ! = a repeat was not active; [ ] = remark or other dose. A selection: hits, their analogues and other compounds. The true share with any hit is near 3.7%. Calls come from the whole dose curve; as a rule, active = well fitted curve in the direction sought with a large enough effect; inconclusive = small, poorly fitted or top-dose-only effect, or another doubt; inactive = no such curve, though single readings can be large; an effect the other way counts as inactive or inconclusive. Potency is the fitted concentration of half-maximal effect.

SMILES	Nrf2 block	Nrf2 ARE act	A549 tox	ELG1 DNA repair
CCCc1cc(C(=O)N2CCN(c3ccc(C(F)(F)F)cn3)CC2)sc1C	?	3.7%	-5.4%	?
COc1cccc(OC)c1C(=O)Nc1ccc(S(=O)(=O)N2CCCCC2)cc1	1.4%	-0.4%	5.7%	?
Cc1nnc(NC(=O)CSc2nccn2-c2cccc(Cl)c2)s1	/	0.6%	2.0%	/
COc1ccccc1N1CCN(S(=O)(=O)c2ccc3[nH]c4c(c3c2)CCCC4)CC1	23.1µM*	0.4%	-12.2%	/
Clc1ccc(-c2c[n+]3c(n2-c2ccccc2)SCC3)cc1	?	-0.8%	-3.2%	7.3µM*
O=C(Cc1n[nH]c(=O)c2ccccc12)Nc1cccc(S(=O)(=O)N2CCCC2)c1	?	0.2%	3.8%	-9.5%
COc1cc(-c2cc(C(=O)Nc3ccccc3N3CCOCC3)c3ccccc3n2)cc(OC)c1OC	?	7.2%	-16.1%	5.8µM*
Cc1cc(NC(=O)COc2ccccc2)n(-c2ccccc2)n1	?	0.3%	-2.7%	16.4µM*
O=C(c1ccco1)N1CCN(c2nc(C(F)(F)F)nc3c2nnn3Cc2ccccc2)CC1	/	0.6%	-26.2%	?
COc1ccccc1-c1ccc(/C=C2/C=C(C)OC2=O)o1	?	13.9%	6.0%	8.7%
CCN(CC)C(=O)Cn1c(SCC(=O)Nc2ccc(F)cc2)nc2ccccc21	/	3.3%	-6.6%	/
C=CCn1c(C(C)NC(=O)c2cccc(C)c2)n[nH]c1=S (configuration not stated)	20.0%	-1.9%	11.5%	-3.3%
O=C(CN1CCC(c2nc3ccccc3s2)CC1)NCc1cccs1	7.31µM*	3.7%	-1.7%[1.84 µM]	9.2µM*
COc1ccc(S(=O)(=O)N(C)C)cc1NC(=O)C1CCN(c2ncnc3sc(C)c(C)c23)CC1	11.6µM*	6.3%	?	/
CC(/C=C/c1ccc(O)cc1)=N/O	/	5.3%	-4.7%	23.1µM*
COc1ccc(N2CC(NC(=O)c3ccc(OC(C)C)cc3)CC2=O)cc1 (configuration not stated)	/	-0.3%	3.5%	/
Cc1ccccc1NC(=O)C(Cc1ccccc1)N1Cc2ccccc2C1=O (configuration not stated)	-3.7%	-0.7%	8.1%	/
CCn1c2ccccc2c2cc(CN3CCN(Cc4ccc(Br)cc4)CC3)ccc21	2.3%	-2.4%	1.0%	/
CCSc1ncnc2sc3c(c12)CCC3	/	2.2%	3.4%	-0.2%
CCc1ccc(S(=O)(=O)/N=C2\C=C(Nc3ccc(C(=O)O)cc3)C(=O)c3ccccc32)cc1	-0.9%	-2.0%	-3.9%	4.61µM*
CC(=O)Nc1ccc(S(=O)(=O)N2CCN=C2SCc2cccc(C)c2)cc1	?	0.8%	-10.4%	-23.2%
Cc1ccc(C(=O)N(Cc2cccnc2)Cc2cc3cc(C)ccc3n3nnnc23)cc1	0.1%	-0.4%	-8.8%	20.6µM*
O=C1C=CC(=O)N1CCCCCCN1C(=O)C=CC1=O	?	-3.2%	?	23.1µM*
CCN(CC(=O)Nc1cc(Cl)ccc1-n1cncn1)Cc1nc2ccccc2c(=O)[nH]1	-35.7%	-0.5%	-7.8%	8.2µM*
COC(=O)c1scc(C)c1NC(=O)Nc1ccccc1	/	4.7%	-6.9%	?
SMILES	Nrf2 block	Nrf2 ARE act	A549 tox	ELG1 DNA repair
NC(=O)COc1ncn(-c2ccccc2)n1	3.2%	3.7%	-2.0%	7.1%
COc1ccc(Nc2nc(-c3cccc([N+](=O)[O-])c3)nc3ccccc23)cc1	?	3.9%	4.1%	8.2µM*
O=C(Nc1nnc(-c2ccco2)o1)c1ccc(N2C(=O)CCC2=O)cc1	6.5%	-0.6%	-11.5%	17.0%
C[n+]1ccc(/C=N/Nc2nc(Cl)c(C#N)c(Cl)c2Cl)cc1	-9.4%	12.6µM*	22.5%	?
COc1ccc(C(CCN2CCOCC2)c2c(OC)cc(OC)c3ccc(=O)oc23)cc1 (configuration not stated)	-3.9%	3.5%	14.6µM*	?
c1ccc(OCCn2cnc3ccccc32)cc1	3.6%	0.4%	1.9%	?
Cn1c(NC(=O)/C=C\c2ccccc2)cc(=O)n(C)c1=O	?	11.2µM*	2.9%	?
CNc1sc(C(=O)c2ccccc2F)c(N)c1-c1nc2ccccc2s1	?	10µM*	-14.6%	?
COc1ccc(-c2cc(=O)oc3c(C)c(OC(C)C(C)=O)ccc23)cc1 (configuration not stated)	?	0.5%	0.6%	-17.6%
O=C(Nc1cccc(-c2csc(Nc3cccc(C(F)(F)F)c3)n2)c1)c1ccccc1	?	-2.0%	-16.9%	20.6µM*
CC(=O)Nc1ccc(S(=O)(=O)N2CCN=C2SCc2ccc([N+](=O)[O-])cc2)cc1	8.2µM*	6.7%	-2.0%	?
Cc1cccc(C(=O)NCC(c2cccs2)S(=O)(=O)c2cccs2)c1 (configuration not stated)	/	1.2%	-10.4%	/
Cc1c(Cl)cccc1NC(=O)Nc1nnc(N(C)C2CCCCC2)s1	18.4µM*	-0.2%	-1.5%	/
COc1ccc(C2C(C(=O)N3CCN(c4ccccc4)CC3)c3ccccc3C(=O)N2C)cc1 (configuration not stated)	-2.6%	0.2%	-13.1%	20.6µM*
COc1ccc(N2CCN(C(CNC(=O)C(=O)NCc3ccc4c(c3)OCO4)c3ccco3)CC2)cc1 (configuration not stated)	?	0.3%	2.3%	7.3µM*
CCC(=O)NC(c1ccc(F)cc1)c1cc(Cl)c2cccnc2c1O (configuration not stated)	?	/	-11.1%	/
COc1cccc(-c2nnc3n2N=C(c2cc(OC)ccc2OC)CS3)c1	?	0.0%	-10.5%	18.4µM*
O=S1(=O)N=C(OCc2ccccc2)c2ccccc21	?	/	8.7%	/
O=C(Nc1cnc2ccccc2c1)c1ccncc1	?	0.7%	-0.6%	?
Cc1[nH]c2ccccc2c1N=Nc1ccc(F)cc1	25.9µM*	?	?	-4.7%
Cc1ccc(-c2cc(C(F)F)n3ncc(C(=O)N4CCCCC4c4cccnc4)c3n2)cc1 (configuration not stated)	?	0.6%	1.3%	18.3µM*
COc1cccc(-c2csc3ncnc(Sc4nnnn4C)c23)c1	25.9µM*!	?	?	?
CCCc1cc(=O)[nH]c(Nc2ccc(C(=O)O)cc2)n1	4.9%	-1.0%	-0.3%	/
CN(CC(=O)Nc1ccccc1N1CCOCC1)S(=O)(=O)c1ccc(Cl)cc1	-29.9%	-0.7%	-1.3%	25.9µM*
Cc1ccc(S(=O)(=O)c2nc(-c3ccccc3F)oc2NCc2ccccc2)cc1	-3.6%	-1.0%	17.6%	/
Cc1ccc(C)c(NC(=O)c2ccccc2O)c1	?	11.7%	-25.4%	?
Cc1c(CC(=O)N2CCN(C(=O)C3COc4ccccc4O3)CC2)c(=O)oc2cc(O)ccc12 (configuration not stated)	-6.3%	0.5%	1.9%	0.731µM*
COCCNc1nc(Nc2ccccc2Cl)c2sccc2n1	/	4.8%	/	/
Cc1cccc(-c2nnn3c2nc(NCCc2ccc(S(N)(=O)=O)cc2)c2cc(Cl)ccc23)c1	19.0%	-1.2%	0.5%	/
